Measured values taken from PubChem BioAssay (NCI).
The panel holds about 83,000 compounds, 20% with a hit somewhere; the sample as a whole holds those more often.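 Step 1: grow cells in 96-well plates. Step 2: add test compound at a single concentration. Step 3: incubate 48 h. Step 4: record percent growth.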 Activity calls are given as the source filed them. How the source made its calls: active means growth percent below 10; inactive means the rest.

Test system: MDA-MB-468 breast
Assay: NCI-60 one-dose screen, 48 h (100 = growth as untreated, 0 = no growth, -100 = all killed)
Conditions: 10 µM unless noted

Compound | growth
N#CC1=C(c2ccc(Br)cc2)NC(SCC(=O)c2ccc(Br)cc2)NC1=O (centres undefined) | 113% (inactive)
Cc1nc2nc(N)nc(N)c2nc1C | 97.6% (inactive)
Nc1ncnc2c1ncn2C1OC(CO)C2OC21 (centres undefined) | 93.5% (inactive)
COc1cc2oc(-c3cccc(NC(=O)c4ccc5c(c4)OCO5)c3)cc(=O)c2c(OC)c1OC | 75.5% (inactive)
COc1ccc(-c2cc(-c3ccc(Cl)cc3)nc(SCCCC(=O)NO)n2)cc1 | -56.2% (active)
O=C1/C(=C/c2ccc([N+](=O)[O-])o2)Oc2ccccc21 | -50.9% (active)
O=C(CCCCCCC(=O)Nc1ccc2c(c1)/C(=C/c1ccc[nH]1)C(=O)N2)NO | 22.9% (inactive)
CCCCc1nc(Cl)c(C2CC(c3ccc(Cl)cc3)=NN2c2cc(Cl)cc(Cl)c2)[nH]1 (centres undefined) | 88.3% (inactive)
COc1cc(C2C(C#N)=C(N)Oc3cc4c(cc32)OCO4)cc2c1OCO2 (centres undefined) | -8.15% (active)
